High-throughput results deposited in PubChem by National Center for Advancing Translational Sciences (NCATS).
Most compounds without a hit are left out; they make up all but 6.5% or so of the library.
TGFb inhibitor: inhibitors of TGF-b signaling; HepG2 CAGA-GFP TGF-b/SMAD3 reporter, GFP fluorescence, 18 h; TGF-beta stimulated, 500 pg/mL final; Potency, µM (series often up to 46.1 µM), inactives show at the highest dose activity, negative = inhibition, most hits filed as inhibitors; 410,000 tested, 1.2% active; AID 588855; further: potency means the concentration at half of the fitted maximal effect; on the % scale 0 is the no-effect control and ±100 the full control effect; nearly all actives have a fitted effect of over 65% in size
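Smad-responsive CAGA-GFP expression was quantified in HEPG2 cells exposed to compounds and 500 pg/mL final TGF-beta for 18 h at 37 degrees C; unstimulated wells defined full inhibition.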
Giardia killer: kills Giardia lamblia; Giardia lamblia trophozoite viability; activity change, % at 7.66 µM, hits read low; 340,000 tested, 0.15% active; in the data active means activity change below about -80%; inconclusive means between about -30% and that limit;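 further: parasites exposed to compound for two days anaerobically before the ATP read; on the % scale 0 is the no-effect control and ±100 the full control effect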
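Trophozoites 100 cells/well + cpd; 48 hrs, 37 deg C, anaerobic. ATPLite 1-Step added, 15-30 min RT, luminescence read (ATP-based viability).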
HepG2 tox: HepG2 cytotoxicity, counter-screen for TGF-b inhibitors; 410,000 tested, 0.76% active; Potency, µM (doses to about 46.1 µM), inactives show at the highest dose activity change, negative = cytotoxicity, actives largely listed as cytotoxic; HepG2 CAGA-GFP viability, ATP luminescence, 18 h; further: potency means the concentration at half of the fitted maximal effect
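CellTiter-Glo luminescence gave cytotoxicity after 18 hours at 37 degrees C. The cells were HepG2 CAGA-GFP in 1% FBS DMEM, stimulated with 500 pg/mL TGF-beta after compound addition. %Activity was normalised to no-cell wells (complete cell-killing) and DMSO (no toxicity), and curves were fitted and classified.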
HT1080 IDH1KD tx: toxicity to HT-1080 IDH1 knockdown cells (counter line); AID 686971; 360,000 tested, 2% active; HT-1080 IDH1 knockdown viability, ATP luminescence, 48 h; Potency, µM (top dose mostly 46.1 µM), for the others: at the highest dose activity, negative = toxicity, hits mostly cytotoxic;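 further: potency means the concentration at half of the fitted maximal effect; 0% = DMSO wells and -100% = cell-free medium wells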
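Assay cells: HT-1080 with IDH1 knockdown, 750 per well, RPMI/5% FBS. Exposure: 48 h at 37 °C following 2 h pre-incubation. Read: CellTiter-Glo luminescence; fitted concentration-response, curve class assigned.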
HT1080NT lethal: kills 2HG-producing HT-1080-NT fibrosarcoma cells; Potency, µM (doses to about 46.1 µM), without a hit: at the highest dose activity, negative = less viability, most hits filed as cytotoxic; 360,000 tested, 1.6% active; HT-1080-NT fibrosarcoma viability, CellTiter-Glo ATP luminescence, 48 h;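 further: NT is the 2HG producing partner of a matched IDH1 knockdown line; potency means the concentration at half of the fitted maximal effect; 0% = DMSO-treated cells and -100% = media-only wells without cells; nearly all actives have a fitted effect of over 55% in size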
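Fibrosarcoma NT cells, 750 per well in 5% FBS RPMI, were exposed to compound for 48 hours. Viability: CellTiter-Glo luminescence.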
IL-1B inflam inh: inhibitors of inflammasome signaling (IL-1 beta secretion); THP-1 LPS/ATP IL-1B secretion, AlphaLISA, 16 h; hits give low values; activity change, % at 57.5 µM; 360,000 tested, 4.7% active; in the data active means activity change below about -50%; inconclusive means mostly about -30% to -49%; further: on the % scale 0 is the no-effect control and ±100 the full control effect
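Secreted IL-1B measured by AlphaLISA bead assay after 16 h compound exposure of THP-1 cells; compounds (final up to 57.5 uM) added 1 h before LPS (250 ng/mL) and ATP (1.25 mM) stimulation; lower signal means less secretion.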
An asterisk follows results filed as active; ? = inconclusive; . = not tested or not shown; ! = repeats disagree; [ ] = dose if it differs, or a comment. Unless noted, the call rests on the fitted dose curve; in most records, active means well fitted curve in the direction sought with a large enough effect; inconclusive means small, poorly fitted or top-dose-only effect, or another doubt; inactive means no such curve, though single readings can be large; an effect the other way counts as inactive or inconclusive.

SMILES	TGFb inhibitor	Giardia killer	HepG2 tox	HT1080 IDH1KD tx	HT1080NT lethal	IL-1B inflam inh
CC(C)(C)c1cc(C(=S)N2CCN(CCO)CC2)cc(C(C)(C)C)c1O	-28%	-13	2%	27%	-3%	-2
O=[N+]([O-])c1ccc(CN2CCCCCC2)cc1	0%	22	17%	-10%	-2%	14
CCOC(=O)CCCCC(=O)c1[nH]c(=O)[nH]c1CSCCO	-8%	18	-1%	?	4%	-84*
CCCCC[n+]1ccn(C2=C([O-])c3ccccc3C(=O)/C2=N\S(=O)(=O)c2ccc(Br)cc2)c1	1.6µM*	-8	4µM*	-2%	-7%	82
CCOc1ccc(C(c2c(NC(=O)c3ccco3)sc(C)c2C)N2CCOCC2)cc1 (stereo not drawn)	?	28	-1%	-21%	8%[9.24 µM]	?
O=C1NC(=O)C2(CCc3ccccc32)N1 (stereo not drawn)	-6%	3	1%	6%	8%	26
Cc1cc(C)nc(NC(=O)/C=C/c2ccccc2Cl)c1	3%	15	1%	15%	-3%	?
CN1C(=O)C(O)(CC(=O)c2ccc3c(c2)OCO3)c2ccccc21 (stereo not drawn)	9%	-8	-8%	-3%	9%	3
COc1ccc(Nc2c3c(nc4ccc(NC(=O)/C=C/c5cc(OC)c(OC)c(OC)c5)cc24)CCCC3)cc1OC	3.2µM*	.	2.8µM*	.	.	.
COc1ccc(N(CC(=O)NCc2ccco2)S(=O)(=O)c2c(C)nn(C)c2C)cc1	-17%	?	-21%	-4%	-5%	1
CC(=O)Oc1ccccc1C(=O)Oc1ccccc1C(=O)O	0%	36	-2%	4%	16%	28
CC1(C)Cc2cccc(OC(=O)NCCc3ccc(F)cc3)c2O1	.	.	.	12%	8%	-2
Oc1ccc(O)c(Cc2nc3ccccc3s2)c1	?	3	-11%	16µM*	?	-55*
O=C1CSC(=Nc2cccc(Cl)c2Cl)N1Cc1cccnc1	-7%	-17	-151%	-26%	-12%	-52*
CCOC(=O)c1ccccc1NC(=O)CSc1nnc(C(C)C)n1CC	-8%	-2	-4%	6%	8%	3
COc1cc(S(=O)(=O)N2CCn3cccc3C2C)ccc1NC(C)=O (stereo not drawn)	-13%	-10	-15%	-14%	7%	-5
COc1ccc(/C=C/C(=O)Nc2ccc3nc(N4CCCCC4)cc(C)c3c2)cc1OC	13µM*	.	-93%	.	.	.
Cc1cc2nc(-c3cccnc3SCC(=O)NCc3ccco3)[nH]c2cc1C	-1%	-28	-66%	10µM*	10µM*	12
Cc1ccc(CNC(=O)c2ccc3c(c2)NC(=O)C(N2CCOCC2)S3)cc1 (stereo not drawn)	-3%	43	-15%	-31%	-6%	-77*
O=C(NCCCN1CCCC1)c1ccc2c(c1)N(Cc1ccc(F)cc1)C(=O)c1ccccc1S2=O (stereo not drawn)	-3%	46	-28%	-23%	-17%	-26
CCCN(CCC)C(=S)NC(=O)c1ccc(Cl)cc1Cl	?	1	-18%	2.5µM*	3.2µM*	30
O=C(NCC(c1ccc(F)cc1)N1CCOCC1)c1ccc([N+](=O)[O-])o1 (stereo not drawn)	?	-101*	-109%	?	?	.
O=C(O)CCCC[C@@H]1SC[C@@H]2NC(=O)N[C@@H]21	9%	-16	-4%	5%	7%	-106*
O=C(/C=C/c1ccc(-c2ccccc2)o1)c1ccccc1	16%	-11	-4%	-3%	2%	-99*
C=CCN1C(=O)NC(c2ccc(OC)cc2)(C(F)(F)F)S/C1=C(\C#N)c1nnc(N2CCOCC2)n1-c1ccccc1 (stereo not drawn)	-30%	17	-10%	3%	?	-52*
SMILES	TGFb inhibitor	Giardia killer	HepG2 tox	HT1080 IDH1KD tx	HT1080NT lethal	IL-1B inflam inh
Cc1c(OCC(=O)NC2CC(C)(C)NC(C)(C)C2)ccc2c3c(c(=O)oc12)CCC3	-2%	1	-15%	-6%	-8%	-54*
O=C(CSc1nc(C2CCCCC2)nc2ccccc12)NCc1ccco1	-3%	-19	-18%	-17%	?	-82*
CCc1nc(SCC(=O)c2ccc3c(c2)OCCO3)c2ccccc2n1	-16%	8	-28%	?	?	-63*
CCOC(=O)COc1cccc2c(=O)n(CC(=O)NCc3ccc4c(c3)OCO4)ccc12	-3%	-12	-3%	?	4.6µM*	-5
COc1ccc(C(=O)C2CCCN(Cc3ccc4nonc4c3)C2)cc1OC (stereo not drawn)	-23%	-3	-3%	-15%	1%	-18
COc1cc(CNc2ccc(C)c(C)c2)cc(OC)c1OC	?	8	-18%	4µM*	5µM*	25
Cc1ccc(C)c(-c2[nH]ncc2CN2CCCC(CO)(Cc3ccccc3C)C2)c1 (stereo not drawn)	?	-15	-47%	?	?	-80*
COc1ccc(Cl)cc1-c1cc(C(=O)NCc2cccc(Cl)c2)[nH]n1	?	.	-24%	?	?	-15
Cc1ccc(S(=O)(=O)c2nc(S(C)(=O)=O)sc2N2CCCCCC2)cc1	-9%	-20	-11%	-5%	0%	-54*
N#C/C(=C\c1cccc(F)c1)c1nc(-c2cc3ccccc3oc2=O)cs1	-9%	.	-2%	.	.	.
COCCN1Cc2cc3cc(C)ccc3nc2SC1=Nc1ccc(OC)cc1	-2%	0	-18%	-7%	-11%	-53*
O=C(COc1ccccc1)Nc1cccc(-c2nc3cc4ccccc4cc3[nH]2)c1	?	-27	10µM*	?	?	-85*
CC1CCN(C(=O)c2ccc(S(=O)(=O)Cc3cccc(F)c3)c([N+](=O)[O-])c2)CC1	-5%	-1	-31%	-8%	-11%	-86*
COC(=O)[C@@]1(C(C)C)N=C(c2cc(OC)c(OC)c(OC)c2)[C@]2(O1)C(=O)N(C)c1ccccc12	.	.	.	2%	12%	-16
COC(=O)c1ccc(OCC(=O)c2ccc(O)cc2O)cc1	2%	-2	-29%	-19%	-3%	17
CCc1ccc(NS(=O)(=O)c2ccc3[nH]cc(C(=O)NCc4ccc(C)cc4)c(=O)c3c2)cc1	?	.	20µM*	.	.	.
